{"source": "PubChem BioAssay AID361", "about": "(National Center for Advancing Translational Sciences (NCATS), 2006)", "note": "The campaign covered roughly 51,000 compounds. About 600 (1.2%) were called active. Another 2% or so got no clear call; they are omitted. Only a selection was taken, and actives are over-represented in it overall. A number with no mark means an inactive call. No stated cut-off is given here; in the data, active means potency below about 11 µM; inconclusive means mostly about 12 µM to 25 µM; inactive means weaker than that;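 the screen sought inhibitors and activators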. Potency means the concentration at half of the fitted maximal effect.", "data": [{"system": "pyruvate kinase (Bacillus stearothermophilus)", "assay": "Pyruvate Kinase", "details": "purified pyruvate kinase, luminescence ATP production; ribose 5-phosphate activator present at AC10", "experimental": "Pyruvate kinase (partially purified from Bacillus stearothermophilus) was assayed for its ability to generate ATP from ADP using phosphoenolpyruvate (PEP) as a substrate. ATP generation was detected in a coupled reaction by luciferase-mediated luminescence, an ATP-dependent process. Pyruvate kinase substrates, PEP and ADP, were present in the assay at Km and […]-fold below Km respectively. The enzyme was assayed at an intermediate level of activity to screen for inhibitors and activators. In addition, ribose 5 phosphate, a positive modulator of pyruvate kinase, was included in the assay at AC10 in order to identify possible potentiators.\nNCGC Assay Protocol Summary:\nThree uL of substrate mix (final concentration, 50 mM imidazole pH 7.2, 50 mM KCl, 7 mM MgCl2, 2 mM PEP, 0.1 mM ADP, 0.7 nM ribose 5 phosphate, 0.01% Tween 20, 0.05% BSA) was dispensed into 1536 well plates. 23 nL of compound were delivered by a pin tool and 1 uL of enzyme mix (final concentration, 10 nM pyruvate kinase, 50 mM imidazole pH 7.2, 0.05% BSA) was added. After centrifugation at 1000 rpm for less than a minute, plates were incubated at room temperature for 2 hours. Three uL of detection and kinase stop mix (PKLight, Cambrex) was added, the plates centrifuged, and luminescence read by a ViewLux (Perkin Elmer) at 5 second exposure/plate. Data were normalized to the controls for AC100 stimulation (5 uM ribose 5 phosphate) and to AC100 inhibition (110 uM luteolin).", "values": [{"smiles": "O=c1c(F)cn(C2CCCO2)c(=O)n1Cc1ccccc1Cl", "note": "(stereo not given)", "Potency": "> 25.6 µM"}, {"smiles": "O=C(Nn1cc(C(=O)N2CCN(c3ccccc3F)CC2)c2ccccc2c1=O)c1cnccn1", "Potency": "> 57 µM"}, {"smiles": "CCc1cc2c(=O)c(-c3ccon3)c(N)oc2cc1OC", "Potency": "4.26 µM (active)"}, {"smiles": "CC(C(=O)Nc1ccccc1-c1ccccc1)N1CCOCC1", "note": "(stereo not given)", "Potency": "> 57 µM"}, {"smiles": "COc1ccc(CCNC(=O)CN2CCC(n3nnc4cc(F)ccc43)CC2)cc1OC", "Potency": "> 57 µM"}, {"smiles": "O=C(CC1Nc2ccccc2NC1=O)Nc1ccccc1", "note": "(stereo not given)", "Potency": "> 11.4 µM"}, {"smiles": "O=C(CN1C(=O)C2C3C=CC(C3)C2C1=O)NCCc1ccccc1Cl", "note": "(stereo not given)", "Potency": "> 57 µM"}, {"smiles": "Fc1ccc(-c2nnc3sc(-c4ccc5c(c4)OCO5)nn23)cc1", "Potency": "> 57 µM"}, {"smiles": "COc1ccc(CNC(=O)c2c(C)cc(=O)oc2C)cc1OC", "Potency": "> 25.6 µM"}, {"smiles": "Cc1cc(C)c2c(c1)cc(C)c1nnc(SCC(=O)Nc3cc(C)on3)n12", "Potency": "> 57 µM"}, {"smiles": "CCN(CC)S(=O)(=O)c1ccc2nc(CSc3nnnn3-c3ccc(O)cc3)[nH]c2c1", "Potency": "> 57 µM"}, {"smiles": "COc1ccc(-c2cc3n(n2)CCc2nc4ccccc4n2-3)cc1", "Potency": "1.66 µM (active)"}, {"smiles": "Cc1cccc(N2CCN(C(=O)c3cc4c(=O)[nH]c5ccccc5c4n3C)CC2)c1C", "Potency": "> 11.4 µM"}, {"smiles": "O=C(Oc1ccc(-c2nc(-c3ccccn3)no2)cc1)c1ccccc1", "Potency": "6.85 µM (active)"}, {"smiles": "CCOC(=O)C1CCN(c2ncnc3c2oc2ccc(Br)cc23)CC1", "Potency": "10.6 µM (active)"}, {"smiles": "C=CCn1c(=S)[nH]c2nc3c(cc2c1=O)COC(C)(C)C3", "Potency": "> 25.6 µM"}, {"smiles": "N#Cc1ccc(OCCN2C(=O)NC3(CCSC3)C2=O)cc1", "note": "(stereo not given)", "Potency": "> 57 µM"}, {"smiles": "COc1ccc2oc(=O)c(C(=O)O)cc2c1", "Potency": "> 57 µM"}, {"smiles": "COc1ccc(CC(=O)n2nc(-c3cccnc3)nc2N)cc1", "Potency": "> 57 µM"}, {"smiles": "Cc1noc(NS(=O)(=O)c2ccc(NC(=O)C34CCC(CC3)C4)cc2)c1C", "Potency": "> 57 µM"}, {"smiles": "CCN(CC)CCCN1C(=O)C(=O)/C(=C(/O)c2c(C)nc3ccccn23)C1c1ccc(C)o1", "note": "(stereo not given)", "Potency": "> 57 µM"}, {"smiles": "Cc1cc(C(=O)COC(=O)CCCN2C(=O)c3ccccc3C2=O)c(C)n1C", "Potency": "> 57 µM"}, {"smiles": "CCOc1cc(-c2nc3cc(C)ccn3c2NCC2CCCO2)ccc1O", "note": "(stereo not given)", "Potency": "> 57 µM"}, {"smiles": "CN(C)c1nc(N)nc(CSc2nnnn2-c2cccc3ccccc23)n1", "Potency": "1.57 µM (active)"}, {"smiles": "CCCC(=O)Nc1cccc(-c2cn3ccsc3n2)c1", "Potency": "49.6 µM"}, {"smiles": "Cc1cc(NC(=O)CSc2nnc(-c3ccc(Cl)s3)o2)no1", "Potency": "> 57 µM"}, {"smiles": "CC(C)(O)C#Cc1ccc(C(=O)N2CCC(C(N)=O)(N3CCCCC3)CC2)cc1", "Potency": "> 57 µM"}, {"smiles": "COC(=O)c1sc(NC(=O)c2ccc(OC)cc2OC)nc1C", "Potency": "0.093 µM (active)"}, {"smiles": "Cc1nn2c3cc(N4CCOCC4)ccc3nc2c2ccccc12", "Potency": "2.65 µM (active)"}, {"smiles": "Cc1ncc(CC(=O)n2cc(C(=O)c3cc(Cl)ccc3O)cn2)s1", "Potency": "> 57 µM"}, {"smiles": "CCCCN(C)C(=O)C1CCN(Cc2ccccn2)CC1", "Potency": "> 57 µM"}, {"smiles": "COc1cccc(N2CC(C(=O)Nc3c(C)cccc3C)CC2=O)c1", "note": "(stereo not given)", "Potency": "> 57 µM"}, {"smiles": "O=C(NCc1ccccn1)c1cc2ccccc2oc1=O", "Potency": "> 57 µM"}, {"smiles": "c1c2c(cc3sc(N4CCCCC4)nc13)OCCO2", "Potency": "1.52 µM (active)"}, {"smiles": "Cc1c(C(=O)CN2CCOCC2)[nH]c2ccccc12", "Potency": "> 57 µM"}, {"smiles": "COc1ccccc1NC(=O)C1=C(C)NC2=C(C(=O)CCC2)C1c1ccc(C)o1", "note": "(stereo not given)", "Potency": "> 57 µM"}, {"smiles": "Cc1ccc(-c2c3c(=O)n(C)c(=O)n(C)c3cn2-c2ccccc2O)cc1", "Potency": "> 57 µM"}, {"smiles": "O=C(c1cccc2ccccc12)N1CCN(c2ccccc2F)CC1", "Potency": "26 µM"}, {"smiles": "CCn1c(CSc2nncn2-c2ccc(OC)cc2)nc2cc(S(=O)(=O)N(C)C)ccc21", "Potency": "> 57 µM"}, {"smiles": "COc1ccc(NC2CC(=O)N(C)C2=O)cc1", "note": "(stereo not given)", "Potency": "> 25.6 µM"}, {"smiles": "CCOC(=O)N1CCC(NC(=O)c2ccc3nc(N4CCOCC4)sc3c2)CC1", "Potency": "> 57 µM"}, {"smiles": "O=C1Nc2c(Br)cc(Br)cc2C1(O)N1CCOCC1", "note": "(stereo not given)", "Potency": "8.12 µM (active)"}, {"smiles": "COC(=O)CNC(=O)c1ccc2c(c1)S(=O)(=O)c1ccccc1C2=O", "Potency": "> 57 µM"}, {"smiles": "CCCc1cc(=O)oc2c(C)c(O)c(CN3CCCCC3)cc12", "Potency": "> 25.6 µM"}, {"smiles": "Cn1c(=O)c2c(n(Cc3ccccc3)c1=O)NC(=O)C2CC(=O)N1CCc2ccccc2C1", "note": "(stereo not given)", "Potency": "> 57 µM"}, {"smiles": "CCN(CC)C(=O)CSc1nnc(-c2ccc(S(=O)(=O)NCc3ccccc3Cl)cc2)o1", "Potency": "> 57 µM"}, {"smiles": "Cc1ccccc1-n1c(SCC(=O)NCc2cccs2)nnc1-c1ccncc1", "Potency": "> 57 µM"}, {"smiles": "O=c1[nH]c(=O)n(Cc2ccco2)c2c1C(C(F)(F)F)(C(F)(F)F)N=C(c1ccco1)N2", "Potency": "> 25.6 µM"}, {"smiles": "CN1CCN(c2ccc(NC(=O)COc3ccc(Cl)cc3Cl)cc2)CC1", "Potency": "> 57 µM"}, {"smiles": "O=S(=O)(/C=C/c1ccccc1)NCCc1ccccn1", "Potency": "> 57 µM"}, {"smiles": "Cc1cc(C)nc(N2CCN(c3ncnc4c3oc3ccccc34)CC2)n1", "Potency": "> 57 µM"}, {"smiles": "FC(F)(F)c1nnc2sc(-c3ccco3)nn12", "Potency": "> 57 µM"}, {"smiles": "O=C(O)c1ccc(NC(=O)c2cccs2)cc1", "Potency": "> 57 µM"}, {"smiles": "N#Cc1nc(Cc2ccccc2)oc1NCCc1ccccc1", "Potency": "> 57 µM"}, {"smiles": "Fc1ccc2nc(N3CCCCC3)sc2c1", "Potency": "41.1 µM"}, {"smiles": "O=C(CN1CCN(c2ccccn2)CC1)NCc1cccs1", "Potency": "> 57 µM"}, {"smiles": "COc1ccc2nc(NC(=O)c3ccc(Br)s3)sc2c1", "Potency": "> 11.4 µM"}, {"smiles": "COC(=O)c1ccccc1NC(=O)c1ccccc1NS(C)(=O)=O", "Potency": "> 57 µM"}, {"smiles": "CCCC(=O)N1CCc2[nH]c3ccccc3c2C1", "Potency": "> 25.6 µM"}, {"smiles": "O=C1CCC(C(=O)Nc2ccc(OC(F)F)cc2)N1", "note": "(stereo not given)", "Potency": "> 57 µM"}, {"smiles": "CCn1c(=N)n(CC(=O)c2cccc(OC)c2)c2ccccc21", "Potency": "38.1 µM"}, {"smiles": "Cc1ccc(NC(=O)CS(=O)CC(=O)N(c2ccccc2)C(C)C(=O)NC2CCCC2)cc1", "note": "(stereo not given)", "Potency": "> 57 µM"}, {"smiles": "COCCn1c(-c2ccc(OC)c(OC)c2)nc2ccccc21", "Potency": "> 57 µM"}, {"smiles": "CCC(=O)Nc1ccc(C(=O)Nc2ccc3c(c2)C(=O)N(CC2CCCO2)C3=O)cc1", "note": "(stereo not given)", "Potency": "> 57 µM"}, {"smiles": "CC(=O)c1cc2c(cc1N)OCO2", "Potency": "> 57 µM"}, {"smiles": "Cc1cc(C)n(C(=O)c2ccc(C)c(S(=O)(=O)N3CCOCC3)c2)n1", "Potency": "> 57 µM"}, {"smiles": "N#Cc1nc(COc2ccc(-c3ccccc3)cc2)oc1NCc1cccnc1", "Potency": "> 57 µM"}, {"smiles": "COc1c(F)c(F)c(-c2csc(N)n2)c(F)c1F", "Potency": "> 57 µM"}, {"smiles": "CCOC(=O)c1sc(NC(=O)c2cc(S(=O)(=O)N3CCOCC3)ccc2C)nc1C", "Potency": "> 57 µM"}, {"smiles": "Cc1ccc2c(C(=O)CN3CCCC3)c(C)[nH]c2c1", "Potency": "> 11.4 µM"}, {"smiles": "COC(=O)CCSc1nccn1Cc1ccccc1", "Potency": "> 57 µM"}, {"smiles": "COCCCNC(=O)CSc1nc2ccc(N3CCOCC3)cc2c(=O)n1CCc1ccccc1", "Potency": "> 57 µM"}, {"smiles": "Fc1ccc2[nH]c3c(N4CCN(Cc5ccc6c(c5)OCO6)CC4)ncnc3c2c1", "Potency": "> 25.6 µM"}, {"smiles": "Cc1nc(-c2ccc(NC(=O)c3cccs3)cc2)cs1", "Potency": "2.04 µM (active)"}, {"smiles": "CCOC(=O)CSC1=C(C#N)C(c2ccco2)C(C(=O)OCc2ccccc2)=C(C)N1", "note": "(stereo not given)", "Potency": "> 57 µM"}, {"smiles": "CCOc1nc(-c2ccc(OC)cc2)ccc1-c1noc(-c2cc(OC)c(OC)c(OC)c2)n1", "Potency": "> 57 µM"}, {"smiles": "CC(NCCO)C(=O)C12CC3CC(CC(C3)C1)C2", "note": "(stereo not given)", "Potency": "> 57 µM"}, {"smiles": "Cn1c(-c2ccco2)nc2cc3ccccc3cc21", "Potency": "0.493 µM (active)"}, {"smiles": "CN(C)CCCNc1c2c(c(C#N)c3nc4ccccc4n13)CCC2", "Potency": "> 57 µM"}, {"smiles": "O=C(CN1CCN(C2CCCCC2)CC1)Nc1ccccc1N1CCCCC1", "Potency": "> 57 µM"}, {"smiles": "C=CCn1c(C)cc(C(=O)CN2C(=O)c3ccccc3C2=O)c1C", "Potency": "5.37 µM (active)"}, {"smiles": "Cc1cc(C)c2c(n1)nn1c(N3CCOCC3)cc(C)nc21", "Potency": "> 57 µM"}, {"smiles": "CCc1ccc2oc(-c3ccc(N)cc3)nc2c1", "Potency": "2.06 µM (active)"}, {"smiles": "COC(=O)c1ccc2c(=O)n(CC3CCCO3)c(=S)[nH]c2c1", "note": "(stereo not given)", "Potency": "> 57 µM"}, {"smiles": "CCCCC(CC)C(=O)Nc1ccc(Cl)cn1", "note": "(stereo not given)", "Potency": "> 57 µM"}, {"smiles": "C=CCc1cccc2cc(C(=O)N3CCN(C(=O)OCC)CC3)c(=O)oc12", "Potency": "> 57 µM"}, {"smiles": "CCOC(=O)c1cc2c(n(-c3ccc(C)cc3)c1=O)CCCC2=O", "Potency": "> 57 µM"}, {"smiles": "O=C(O)CCCC(=O)Nc1ccccc1-n1ccnc1", "Potency": "> 57 µM"}, {"smiles": "CC1CCCCN1CC(=O)NCc1ccc2c(c1)OCO2", "note": "(stereo not given)", "Potency": "> 57 µM"}, {"smiles": "Cc1nn(CC(=O)Nc2ccc3c(c2)nc(CN2CCCCC2)n3C)c(=O)c2ccccc12", "Potency": "> 57 µM"}, {"smiles": "CC1Cn2c(nnc2-c2cccs2)S1", "note": "(stereo not given)", "Potency": "> 57 µM"}, {"smiles": "COc1ccccc1Cc1nc(-c2ccc(C)cc2)no1", "Potency": "> 57 µM"}, {"smiles": "Cc1ccc(C(=O)NCC2CCCO2)o1", "note": "(stereo not given)", "Potency": "> 57 µM"}, {"smiles": "O=C(CSc1nnc(-c2cccs2)n1-c1ccccc1)N1CCN(C(=O)c2ccco2)CC1", "Potency": "> 57 µM"}, {"smiles": "Cc1ccsc1C(=O)OCC(=O)c1cc(C)n(CC2CCCO2)c1C", "note": "(stereo not given)", "Potency": "0.617 µM (active)"}]}]}
